From PubChem
Sampled rows, rich in hits. Any-hit rate of the full collection: about 3.5%.
MITF primary: human MITF inhibition, primary screen | O75030 | 650,000 tested, 0.91% active | inhibition, % at 2.6 µM | AID 1259374 | AlphaScreen MITF homodimerization, bead proximity signal; in the data active = inhibition above about 50%;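 note: 0% = vehicle wells with protein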
Target sequence (O75030 whole entry, looked up): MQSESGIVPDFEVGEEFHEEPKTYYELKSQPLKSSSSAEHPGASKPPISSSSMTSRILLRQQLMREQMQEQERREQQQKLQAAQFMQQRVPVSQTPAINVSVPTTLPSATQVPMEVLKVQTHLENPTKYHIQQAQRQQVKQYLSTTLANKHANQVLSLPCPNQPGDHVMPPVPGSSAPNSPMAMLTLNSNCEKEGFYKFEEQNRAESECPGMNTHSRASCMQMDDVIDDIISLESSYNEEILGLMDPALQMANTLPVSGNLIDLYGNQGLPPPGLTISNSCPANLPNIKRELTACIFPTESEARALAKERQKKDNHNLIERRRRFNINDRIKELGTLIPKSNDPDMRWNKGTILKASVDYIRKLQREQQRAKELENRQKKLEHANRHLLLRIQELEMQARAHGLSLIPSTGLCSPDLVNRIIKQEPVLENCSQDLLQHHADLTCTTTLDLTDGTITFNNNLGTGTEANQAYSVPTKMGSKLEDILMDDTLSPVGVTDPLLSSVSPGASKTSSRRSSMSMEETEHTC
TEAD-YAP inh: TEAD-YAP interaction inhibition; inhibition, % at 9.12 µM; AID 1259422; 640,000 tested, 1.4% active; HEK-TIYL cells, TEAD-Gal4/YAP UAS-luciferase luminescence; in the data active = inhibition above about 32%;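 note: 0% = median of test compound wells and 100% = reference inhibitor wells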
GPR151 ag: activators of human GPR151. PathHunter beta-arrestin GPR151 cells, luminescence. activation, % at 11.2 µM. 650,000 tested, 1% active; in the data active = activation above about 4.9%;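 note: 0% = median of compound wells and 100% = cells with positive control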
FBW7 act: activators of human E3 ligase FBW7 | AID 1259310 | AlphaScreen FBW7–phospho-cyclin E peptide binding, activator screen | 650,000 tested, 0.13% active | normalized activity (activation), % at 26.1 µM | Q969H0; in the data active = normalized activity above about 1.9%;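 note: purified mutant Fbw7 with reduced substrate affinity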
* marks the source's active call; other numbers are inactive results.

CC(C)(C)OC(=O)N1CCC(Nc2nccc(-c3ccc(S(C)(=O)=O)cc3)n2)CC1 was read as MITF primary -3.2, TEAD-YAP inh -14.9, GPR151 ag 2.7 and FBW7 act 0.1.
CC(C)n1cnc2c(NCc3nc4ccccc4[nH]3)nc(Nc3nc4ccccc4n3C)nc21 was read as MITF primary 4.5, TEAD-YAP inh -0.1, GPR151 ag -0.4 and FBW7 act 0.0.
Cc1cc(=O)[nH]c(NC2CCN(C(=O)C(C)(C)c3ccc(Cl)cc3)CC2)n1 was read as MITF primary 9.3, TEAD-YAP inh 5.2, GPR151 ag -0.3 and FBW7 act 0.0.
Screening COc1cc(NC(=O)C2CC(=O)c3ccccc3C2)ccc1-c1cn[nH]c1 (stereo unspecified) returned MITF primary -4.3, TEAD-YAP inh 48.4*, GPR151 ag 0.7 and FBW7 act -0.1.
COc1nn(C)cc1C(=O)Nc1ccc(C(=O)NCc2ccco2)cc1 was read as MITF primary 9.3, TEAD-YAP inh 0.5, GPR151 ag 0.7 and FBW7 act -0.1.
O=C(CCc1ccccc1)NCC1(c2cccs2)CC1 was read as MITF primary -15.6, TEAD-YAP inh -8.9, GPR151 ag -1.2 and FBW7 act 0.1.
For CN(Cc1ccccc1)c1ncnc(N)c1[N+](=O)[O-] the results were MITF primary 3.8, TEAD-YAP inh 0.1, GPR151 ag -0.5 and FBW7 act -0.1.
Screening c1cc(-c2cnc3ccc(NCc4ccc5c(c4)OCO5)nn23)ccn1 returned MITF primary 8.7, TEAD-YAP inh 47.1*, GPR151 ag -0.1 and FBW7 act 0.2.
COC(=O)Cc1nc(NCc2ccccc2OC)c2c(C)c(C)sc2n1 was read as MITF primary 20.2, TEAD-YAP inh 4.1, GPR151 ag 0.7 and FBW7 act 0.7.
Screening Cc1cc(OCCN2CC(C)CC(C)C2)ccc1[N+](=O)[O-] (stereo unspecified) returned MITF primary 15.5, TEAD-YAP inh 1.0, GPR151 ag -0.7 and FBW7 act -0.2.
For CC1=C(C#N)C(=O)NC(=O)/C1=C\c1ccc(-c2ccc(S(=O)(=O)O)cc2)o1 the results were MITF primary 59.1*, TEAD-YAP inh -1.5, GPR151 ag 0.0 and FBW7 act -0.6.
Screening COc1ccc(N2CCN(C(=O)CN(c3ccccc3C)S(C)(=O)=O)CC2)cc1 returned MITF primary 72.2*, TEAD-YAP inh 1.3, GPR151 ag -0.8 and FBW7 act -0.2.
`Cc1ccc(-c2nc3cccnc3s2)cc1NC(=O)C(F)(F)F` gave MITF primary 1.0, TEAD-YAP inh 32.0*, GPR151 ag -1.2 and FBW7 act 0.0.
CCOC(=O)c1cc2c(=O)n3ccccc3nc2n(CCOC)c1=NC(=O)C(C)(C)C was read as MITF primary -0.9, TEAD-YAP inh 1.0, GPR151 ag 2.3 and FBW7 act -0.2.
CCOC(=O)C1=C(C)N(c2ccc(Br)cc2)C(=O)/C1=C\c1ccc(C(=O)O)cc1 was read as MITF primary -7.0, TEAD-YAP inh -11.8, GPR151 ag -1.0 and FBW7 act -0.1.
For N#C/C(=C\c1c(Cl)cccc1Cl)c1nc2ccccc2c(=O)[nH]1 the results were MITF primary 7.9, TEAD-YAP inh 14.8, GPR151 ag 0.5 and FBW7 act 0.0.
Screening Oc1ccc(/C=N/Nc2nc(Nc3ccccc3)nc(Nc3ccccc3)n2)c(O)c1 returned MITF primary 7.7, TEAD-YAP inh 50.8*, GPR151 ag -0.1 and FBW7 act -0.2.
For Oc1ccc(CCNc2nc(Nc3ccc4ncccc4c3)nc3c2ncn3-c2ccccc2)cc1 the results were MITF primary 1.0, TEAD-YAP inh 45.6*, GPR151 ag 0.5 and FBW7 act 0.0.
For Cc1ccccc1-n1nnnc1SCC(=O)O the results were MITF primary -15.7, TEAD-YAP inh -6.7, GPR151 ag 0.8 and FBW7 act -0.4.
`O=C1OC(c2cc([N+](=O)[O-])ccc2Cl)=N/C1=C\C=C\c1ccccc1` gave MITF primary -14.9, TEAD-YAP inh -3.5, GPR151 ag 2.1 and FBW7 act 0.1.
O=C(NCCc1nnc2n1CCN(Cc1cccc3ccccc13)CC2)c1cccnc1 was read as MITF primary 5.6, TEAD-YAP inh 9.2, GPR151 ag -0.9 and FBW7 act 0.2.
CCc1ccc(NC(=S)N(Cc2ccccc2)Cc2cccs2)cc1 was read as MITF primary -6.3, TEAD-YAP inh 53.7*, GPR151 ag -0.6 and FBW7 act 0.0.
COc1cccc(/C=N/Nc2nc3ccccc3nc2C)c1O was read as MITF primary -92.1, TEAD-YAP inh 62.9*, GPR151 ag -0.6 and FBW7 act 0.0.
`O=C1CCc2ccc(OCc3cn4ccccc4n3)cc21` gave MITF primary -7.6, TEAD-YAP inh 57.7*, GPR151 ag -7.7 and FBW7 act -0.1.
COc1cccc(/C=N/Nc2ccc3ccccc3n2)c1OC was read as MITF primary -11.6, TEAD-YAP inh 98.3*, GPR151 ag -2.7 and FBW7 act -0.1.
For CC1C(=O)C(=O)/C(=C\c2ccccc2)C1=O (stereo unspecified) the results were MITF primary 81.9*, TEAD-YAP inh -0.4, GPR151 ag 0.5 and FBW7 act -0.2.
Screening O=C(c1nc2ccccn2c1CNCCc1ccco1)N1CCCC1 returned MITF primary -0.1, TEAD-YAP inh -8.9, GPR151 ag 0.3 and FBW7 act 0.0.
`Oc1ccc(Nc2nccn3c(-c4ccc(F)cc4)cnc23)cc1` gave MITF primary -16.5, TEAD-YAP inh 52.6*, GPR151 ag -0.5 and FBW7 act 0.0.
Screening O=C(CN1CCC(NC(=O)c2ccc(F)cc2)CC1)Nc1ccccc1Oc1ccccc1 returned MITF primary 22.3, TEAD-YAP inh -12.8, GPR151 ag -0.2 and FBW7 act 0.1.
For COc1ccc(NC(=O)COc2ccc(C(C)C)cc2)c(OC)c1 the results were MITF primary -8.0, TEAD-YAP inh 3.7, GPR151 ag 3.6 and FBW7 act 2.1*.
`N#CCC(=O)NNC(=O)c1ccc(F)cc1` gave MITF primary -5.3, TEAD-YAP inh -8.7, GPR151 ag 0.5 and FBW7 act -0.1.
Screening COc1ccc(/C=C2/C(=O)NC(=O)N(c3ccc(C(C)C)cc3)C2=O)cc1O returned MITF primary 2.1, TEAD-YAP inh -7.3, GPR151 ag -1.0 and FBW7 act 1.9*.
`NC(=O)c1ccc(-n2c(CCC(=O)O)ccc2-c2ccccc2)cc1` gave MITF primary 7.0, TEAD-YAP inh -0.9, GPR151 ag 3.0 and FBW7 act -0.1.
O=C(Cc1c[nH]c2ccccc12)Nc1nnc(C2CC2)s1 was read as MITF primary -1.2, TEAD-YAP inh 34.2*, GPR151 ag -0.5 and FBW7 act -0.1.
